Measured values as given in paper PMC7862700, “An all-to-all approach to the identification of sequence-specific readers for epigenetic DNA modifications on cytosine”.

How the values were obtained:
Test in all cases: DAPPL (digital affinity profiling via proximity ligation, sequencing); 10 mM Tris-HCl pH 7.5, 50 mM NaCl, 1 mM DTT, 4% glycerol, room temperature, 30 min; GST-TFs on glutathione beads, 16-mer random dsDNA library, 0.1% formaldehyde crosslink after washing; high values mean tight binding
FEV = molecular target: T1, FEV (Homo sapiens, UniProt Q99581 1-238); conditions: protein: recombinant; tags: N-terminal GST; dsDNA, one strand shown
T1 sequence: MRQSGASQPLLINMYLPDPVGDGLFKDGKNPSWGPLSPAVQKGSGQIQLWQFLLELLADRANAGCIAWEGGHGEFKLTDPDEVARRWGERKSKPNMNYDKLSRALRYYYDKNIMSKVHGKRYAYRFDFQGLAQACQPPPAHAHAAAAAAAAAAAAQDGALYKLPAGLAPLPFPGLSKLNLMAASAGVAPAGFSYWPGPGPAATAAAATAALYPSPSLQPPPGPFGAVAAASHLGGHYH
Method in brief: (§1)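 GST fusions of human transcription factors were expressed in yeast and captured with glutathione beads. Once given DNA barcodes and pooled alongside a tag-only sample, they were incubated for 30 min at room temperature with 200 nmole of a random double-stranded 16-mer DNA library in Tris/NaCl/DTT/glycerol buffer, then washed, crosslinked (0.1% formaldehyde), proximity-ligated, PCR-amplified and sequenced on an Illumina NextSeq500. The binding signal of each hexamer is its read frequency for a factor divided by its frequency for the tag-only sample.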

ETV5 = ETV5 (Homo sapiens, UniProt P41161 1-510); conditions: protein: recombinant; tags: N-terminal GST; dsDNA, one strand shown
Method in brief: as §1

HSF1 = HSF1 (Homo sapiens, UniProt Q00613 1-529); conditions: protein: recombinant; tags: N-terminal GST; chain copies: 3; dsDNA, one strand shown
Method in brief: as §1

SPIC = molecular target: T2, SPIC (Homo sapiens, UniProt Q8N5J4 1-248); conditions: protein: recombinant; tags: N-terminal GST; dsDNA, one strand shown
T2 sequence: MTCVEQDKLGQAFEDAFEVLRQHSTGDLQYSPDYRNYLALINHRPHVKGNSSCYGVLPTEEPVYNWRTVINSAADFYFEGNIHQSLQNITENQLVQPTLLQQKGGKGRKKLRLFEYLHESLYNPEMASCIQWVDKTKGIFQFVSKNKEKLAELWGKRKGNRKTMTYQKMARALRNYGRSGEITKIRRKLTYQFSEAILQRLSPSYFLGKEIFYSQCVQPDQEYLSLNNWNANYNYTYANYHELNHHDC
Method in brief: as §1

ELF4 = ELF4 (Homo sapiens, UniProt Q99607 1-663); conditions: protein: recombinant; tags: N-terminal GST; dsDNA, one strand shown
Method in brief: as §1

ELK4 = molecular target: T3, ELK4 (Homo sapiens, UniProt P28324-2 1-405); conditions: protein: recombinant; tags: N-terminal GST; dsDNA, one strand shown
T3 sequence: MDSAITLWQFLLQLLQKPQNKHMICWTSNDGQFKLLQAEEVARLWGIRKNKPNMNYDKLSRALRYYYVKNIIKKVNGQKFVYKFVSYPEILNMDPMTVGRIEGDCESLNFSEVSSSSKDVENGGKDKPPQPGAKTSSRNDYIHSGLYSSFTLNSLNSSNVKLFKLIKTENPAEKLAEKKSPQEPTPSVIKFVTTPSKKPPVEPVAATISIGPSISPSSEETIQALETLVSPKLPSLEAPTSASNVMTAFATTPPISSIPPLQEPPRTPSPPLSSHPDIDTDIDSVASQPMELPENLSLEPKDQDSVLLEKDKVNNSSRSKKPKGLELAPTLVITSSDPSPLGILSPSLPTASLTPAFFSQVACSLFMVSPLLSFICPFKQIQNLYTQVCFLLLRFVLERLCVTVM
Method in brief: as §1

ELF3 = molecular target: T4, ELF3 (Homo sapiens, UniProt P78545 1-371); conditions: protein: recombinant; tags: N-terminal GST; dsDNA, one strand shown
T4 sequence: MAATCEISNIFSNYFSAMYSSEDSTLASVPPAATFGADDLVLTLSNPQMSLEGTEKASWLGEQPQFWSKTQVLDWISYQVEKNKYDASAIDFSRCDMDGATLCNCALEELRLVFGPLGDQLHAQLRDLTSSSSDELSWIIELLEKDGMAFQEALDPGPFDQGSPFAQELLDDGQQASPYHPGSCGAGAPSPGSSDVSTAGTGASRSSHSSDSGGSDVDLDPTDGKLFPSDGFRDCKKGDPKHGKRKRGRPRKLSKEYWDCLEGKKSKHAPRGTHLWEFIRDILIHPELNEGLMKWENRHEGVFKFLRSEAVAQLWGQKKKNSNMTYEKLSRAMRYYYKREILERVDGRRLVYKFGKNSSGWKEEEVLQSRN
Method in brief: as §1

CRX = CRX (Homo sapiens, UniProt O43186 1-299); conditions: protein: recombinant; tags: N-terminal GST; dsDNA, one strand shown
Method in brief: as §1

ETV1 = ETV1 (Homo sapiens, UniProt P50549 1-477); conditions: protein: recombinant; tags: N-terminal GST; dsDNA, one strand shown
Method in brief: as §1

ERF = molecular target: T5, ERF (Homo sapiens, UniProt P50548 1-548); conditions: protein: recombinant; tags: N-terminal GST; dsDNA, one strand shown
T5 sequence: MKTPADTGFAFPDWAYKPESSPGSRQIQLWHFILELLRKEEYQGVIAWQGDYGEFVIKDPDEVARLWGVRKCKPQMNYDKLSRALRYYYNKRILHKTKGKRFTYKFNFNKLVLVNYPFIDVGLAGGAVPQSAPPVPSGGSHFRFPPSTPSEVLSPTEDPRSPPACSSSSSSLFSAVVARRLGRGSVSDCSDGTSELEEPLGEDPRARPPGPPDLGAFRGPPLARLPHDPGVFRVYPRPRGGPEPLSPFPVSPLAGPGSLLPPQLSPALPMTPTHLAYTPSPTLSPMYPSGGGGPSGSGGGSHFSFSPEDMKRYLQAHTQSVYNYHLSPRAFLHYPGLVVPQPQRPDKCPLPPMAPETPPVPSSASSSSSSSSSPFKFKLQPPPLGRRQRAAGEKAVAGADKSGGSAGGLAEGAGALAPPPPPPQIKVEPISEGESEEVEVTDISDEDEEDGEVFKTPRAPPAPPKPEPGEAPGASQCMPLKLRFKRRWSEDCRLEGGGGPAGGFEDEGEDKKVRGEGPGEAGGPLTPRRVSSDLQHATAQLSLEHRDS
Method in brief: as §1

ETV3L = molecular target: T6, ETV3L (Homo sapiens, UniProt Q6ZN32 1-361); conditions: protein: recombinant; tags: N-terminal GST; dsDNA, one strand shown
T6 sequence: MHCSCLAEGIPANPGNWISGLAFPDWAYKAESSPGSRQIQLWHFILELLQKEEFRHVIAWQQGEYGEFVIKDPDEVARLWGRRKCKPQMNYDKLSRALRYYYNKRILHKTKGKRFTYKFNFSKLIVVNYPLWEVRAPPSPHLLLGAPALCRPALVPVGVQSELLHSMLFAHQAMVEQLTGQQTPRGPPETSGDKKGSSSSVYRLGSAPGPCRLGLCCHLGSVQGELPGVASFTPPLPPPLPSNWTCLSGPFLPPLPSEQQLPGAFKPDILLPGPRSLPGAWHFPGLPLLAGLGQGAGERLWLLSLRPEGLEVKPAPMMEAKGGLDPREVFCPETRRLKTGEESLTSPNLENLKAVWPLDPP
Method in brief: as §1

ETS2 = molecular target: T7, ETS2 (Homo sapiens, UniProt P15036 1-469); conditions: protein: recombinant; tags: N-terminal GST; dsDNA, one strand shown
T7 sequence: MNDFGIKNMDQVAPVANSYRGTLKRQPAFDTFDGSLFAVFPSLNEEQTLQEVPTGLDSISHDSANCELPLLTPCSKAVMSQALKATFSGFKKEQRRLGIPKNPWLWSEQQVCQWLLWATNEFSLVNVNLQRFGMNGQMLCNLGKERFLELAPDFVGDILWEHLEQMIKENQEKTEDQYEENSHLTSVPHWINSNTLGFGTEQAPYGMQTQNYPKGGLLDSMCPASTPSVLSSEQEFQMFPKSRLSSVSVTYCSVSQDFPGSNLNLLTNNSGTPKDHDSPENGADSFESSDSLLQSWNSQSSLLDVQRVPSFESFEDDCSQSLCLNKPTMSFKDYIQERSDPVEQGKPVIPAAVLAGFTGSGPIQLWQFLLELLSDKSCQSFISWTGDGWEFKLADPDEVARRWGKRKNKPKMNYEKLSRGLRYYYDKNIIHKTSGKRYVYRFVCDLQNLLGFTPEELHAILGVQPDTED
Method in brief: as §1

SPDEF = molecular target: T8, SPDEF (Homo sapiens, UniProt O95238 1-335); conditions: protein: recombinant; tags: N-terminal GST; dsDNA, one strand shown
T8 sequence: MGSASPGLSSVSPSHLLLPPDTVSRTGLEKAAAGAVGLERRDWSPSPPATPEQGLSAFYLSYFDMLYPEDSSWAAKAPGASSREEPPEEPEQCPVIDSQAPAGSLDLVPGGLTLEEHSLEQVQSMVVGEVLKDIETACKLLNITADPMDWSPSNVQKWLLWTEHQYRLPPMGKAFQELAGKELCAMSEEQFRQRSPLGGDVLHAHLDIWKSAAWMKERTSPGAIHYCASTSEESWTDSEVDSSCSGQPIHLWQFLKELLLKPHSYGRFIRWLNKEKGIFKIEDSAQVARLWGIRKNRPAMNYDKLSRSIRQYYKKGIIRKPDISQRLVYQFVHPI
Method in brief: as §1

ETV7 = molecular target: T9, ETV7 (Homo sapiens, UniProt Q9Y603 1-341); conditions: protein: recombinant; tags: N-terminal GST; dsDNA, one strand shown
T9 sequence: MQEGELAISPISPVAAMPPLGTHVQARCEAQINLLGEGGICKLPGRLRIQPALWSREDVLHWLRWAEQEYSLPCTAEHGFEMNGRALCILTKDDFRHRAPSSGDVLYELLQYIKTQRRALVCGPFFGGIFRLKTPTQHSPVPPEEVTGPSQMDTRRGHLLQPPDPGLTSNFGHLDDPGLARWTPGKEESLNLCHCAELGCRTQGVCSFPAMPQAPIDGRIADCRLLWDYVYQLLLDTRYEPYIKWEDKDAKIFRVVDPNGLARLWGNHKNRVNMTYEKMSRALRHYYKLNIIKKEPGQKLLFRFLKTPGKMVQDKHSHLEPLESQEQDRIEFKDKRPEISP
Method in brief: as §1

ELF5 = molecular target: T10, ELF5 (Homo sapiens, UniProt Q9UKW6-2 1-255); conditions: protein: recombinant; tags: N-terminal GST; dsDNA, one strand shown
T10 sequence: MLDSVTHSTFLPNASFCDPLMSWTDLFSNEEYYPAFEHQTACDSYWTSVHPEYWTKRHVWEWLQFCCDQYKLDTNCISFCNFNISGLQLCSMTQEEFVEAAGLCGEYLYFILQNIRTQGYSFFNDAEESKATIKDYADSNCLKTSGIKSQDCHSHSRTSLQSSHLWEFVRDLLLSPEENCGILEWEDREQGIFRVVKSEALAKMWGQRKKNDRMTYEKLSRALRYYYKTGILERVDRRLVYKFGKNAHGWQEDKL
Method in brief: as §1

ETV3 = molecular target: T11, ETV3 (Homo sapiens, UniProt P41162-2 1-143); conditions: protein: recombinant; tags: N-terminal GST; dsDNA, one strand shown
T11 sequence: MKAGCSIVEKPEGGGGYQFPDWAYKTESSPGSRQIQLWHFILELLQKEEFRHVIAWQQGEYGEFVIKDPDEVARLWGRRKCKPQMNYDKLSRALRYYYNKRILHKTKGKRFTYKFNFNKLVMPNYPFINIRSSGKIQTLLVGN
Method in brief: as §1

ETV6 = ETV6 (Homo sapiens, UniProt P41212 1-452); conditions: protein: recombinant; tags: N-terminal GST; dsDNA, one strand shown
Method in brief: as §1

ETV1, sequence (P50549 whole entry): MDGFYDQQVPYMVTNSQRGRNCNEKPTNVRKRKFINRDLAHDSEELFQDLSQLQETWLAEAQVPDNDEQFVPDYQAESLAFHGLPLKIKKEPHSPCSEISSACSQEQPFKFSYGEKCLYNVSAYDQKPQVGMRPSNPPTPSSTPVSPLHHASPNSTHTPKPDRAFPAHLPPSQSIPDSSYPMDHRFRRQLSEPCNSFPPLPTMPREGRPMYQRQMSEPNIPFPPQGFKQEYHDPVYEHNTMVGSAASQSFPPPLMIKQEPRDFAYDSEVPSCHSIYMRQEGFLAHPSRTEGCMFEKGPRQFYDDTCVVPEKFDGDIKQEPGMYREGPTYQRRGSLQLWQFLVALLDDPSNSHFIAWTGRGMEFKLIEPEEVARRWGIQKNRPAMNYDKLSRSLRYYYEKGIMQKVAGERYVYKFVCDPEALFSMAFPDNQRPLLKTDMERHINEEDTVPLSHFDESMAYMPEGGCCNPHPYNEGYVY
ETV6, sequence (P41212 whole entry): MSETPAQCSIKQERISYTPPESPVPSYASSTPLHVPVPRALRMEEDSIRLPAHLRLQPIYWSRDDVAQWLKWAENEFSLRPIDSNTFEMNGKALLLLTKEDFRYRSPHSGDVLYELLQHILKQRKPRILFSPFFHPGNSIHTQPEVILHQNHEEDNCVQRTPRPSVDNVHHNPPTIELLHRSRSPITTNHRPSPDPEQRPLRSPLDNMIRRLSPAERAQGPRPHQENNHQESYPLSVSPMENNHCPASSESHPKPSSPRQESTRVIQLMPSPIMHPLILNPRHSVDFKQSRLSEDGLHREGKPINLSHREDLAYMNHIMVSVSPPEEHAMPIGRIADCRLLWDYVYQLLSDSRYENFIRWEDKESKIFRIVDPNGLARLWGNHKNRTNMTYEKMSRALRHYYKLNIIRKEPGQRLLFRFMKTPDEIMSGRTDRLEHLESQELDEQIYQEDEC
ETV5, sequence (P41161 whole entry): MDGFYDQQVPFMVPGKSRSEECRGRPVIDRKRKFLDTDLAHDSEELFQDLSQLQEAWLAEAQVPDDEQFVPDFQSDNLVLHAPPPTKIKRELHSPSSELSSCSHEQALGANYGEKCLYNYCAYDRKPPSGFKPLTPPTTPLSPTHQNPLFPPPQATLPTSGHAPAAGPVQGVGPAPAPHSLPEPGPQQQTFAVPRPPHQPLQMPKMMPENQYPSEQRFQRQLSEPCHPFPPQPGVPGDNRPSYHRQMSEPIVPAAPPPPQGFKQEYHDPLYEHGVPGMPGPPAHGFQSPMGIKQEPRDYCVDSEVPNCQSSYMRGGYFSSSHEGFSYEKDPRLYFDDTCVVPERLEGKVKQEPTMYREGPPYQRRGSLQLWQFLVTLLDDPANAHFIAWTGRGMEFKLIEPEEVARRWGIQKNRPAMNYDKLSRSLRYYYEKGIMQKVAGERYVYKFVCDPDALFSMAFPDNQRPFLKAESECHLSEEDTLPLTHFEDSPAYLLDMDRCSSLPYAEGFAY
CRX, sequence (O43186 whole entry): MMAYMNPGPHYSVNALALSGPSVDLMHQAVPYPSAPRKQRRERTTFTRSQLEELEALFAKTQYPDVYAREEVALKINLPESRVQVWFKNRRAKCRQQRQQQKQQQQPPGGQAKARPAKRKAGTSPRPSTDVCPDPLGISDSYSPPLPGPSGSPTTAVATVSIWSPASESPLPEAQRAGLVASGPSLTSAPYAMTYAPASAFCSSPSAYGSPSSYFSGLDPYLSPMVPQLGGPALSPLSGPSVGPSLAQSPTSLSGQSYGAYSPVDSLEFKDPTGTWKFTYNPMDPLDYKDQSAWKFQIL
ELF4, sequence (Q99607 whole entry): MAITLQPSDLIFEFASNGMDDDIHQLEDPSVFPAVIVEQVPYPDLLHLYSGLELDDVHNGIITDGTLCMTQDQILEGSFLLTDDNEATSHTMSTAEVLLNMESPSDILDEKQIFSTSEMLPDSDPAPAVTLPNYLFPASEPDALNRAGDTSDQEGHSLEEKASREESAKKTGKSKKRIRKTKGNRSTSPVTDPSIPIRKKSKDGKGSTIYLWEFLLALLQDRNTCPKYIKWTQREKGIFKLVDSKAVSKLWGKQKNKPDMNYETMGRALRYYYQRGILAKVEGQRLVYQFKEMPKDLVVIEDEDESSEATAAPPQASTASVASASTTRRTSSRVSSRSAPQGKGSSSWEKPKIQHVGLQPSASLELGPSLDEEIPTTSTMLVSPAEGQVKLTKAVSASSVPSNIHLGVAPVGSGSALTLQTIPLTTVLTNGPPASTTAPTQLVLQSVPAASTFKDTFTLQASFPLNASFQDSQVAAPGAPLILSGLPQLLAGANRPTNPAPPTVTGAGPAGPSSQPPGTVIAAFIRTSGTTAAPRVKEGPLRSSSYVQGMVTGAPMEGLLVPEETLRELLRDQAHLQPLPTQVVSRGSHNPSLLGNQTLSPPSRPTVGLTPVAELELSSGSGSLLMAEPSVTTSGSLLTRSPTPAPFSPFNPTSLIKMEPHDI
HSF1, sequence (Q00613 whole entry): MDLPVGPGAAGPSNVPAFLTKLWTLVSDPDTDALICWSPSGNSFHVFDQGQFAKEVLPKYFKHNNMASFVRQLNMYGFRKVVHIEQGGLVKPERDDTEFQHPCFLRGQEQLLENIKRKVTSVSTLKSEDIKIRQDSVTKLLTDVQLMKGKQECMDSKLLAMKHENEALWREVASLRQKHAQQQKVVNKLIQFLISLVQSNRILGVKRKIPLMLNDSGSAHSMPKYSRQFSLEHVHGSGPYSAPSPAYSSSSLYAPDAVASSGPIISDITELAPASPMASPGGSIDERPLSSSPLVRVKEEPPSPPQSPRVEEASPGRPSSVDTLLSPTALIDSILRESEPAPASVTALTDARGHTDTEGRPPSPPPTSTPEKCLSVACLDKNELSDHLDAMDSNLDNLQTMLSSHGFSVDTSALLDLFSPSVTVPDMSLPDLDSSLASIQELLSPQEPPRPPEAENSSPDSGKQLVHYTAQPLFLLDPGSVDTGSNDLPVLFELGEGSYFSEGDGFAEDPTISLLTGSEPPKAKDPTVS

Sequence | binding signal (FEV) | binding signal (ETV5) | binding signal (HSF1) | binding signal (SPIC) | binding signal (ELF4) | binding signal (ELK4) | binding signal (ELF3) | binding signal (CRX) | binding signal (ETV1) | binding signal (ERF) | binding signal (ETV3L) | binding signal (ETS2) | binding signal (SPDEF) | binding signal (ETV7) | binding signal (ELF5) | binding signal (ETV3) | binding signal (ETV6)
AGCCTC | 1.27 fold enrichment (6-mer frequency, TF over GST control) | 1.27 fold enrichment (6-mer frequency, TF over GST control) | 1.3 fold enrichment (6-mer frequency, TF over GST control) | 1.25 fold enrichment (6-mer frequency, TF over GST control) | 1.36 fold enrichment (6-mer frequency, TF over GST control) | 1.13 fold enrichment (6-mer frequency, TF over GST control) | 1.22 fold enrichment (6-mer frequency, TF over GST control) | 1.33 fold enrichment (6-mer frequency, TF over GST control) | 1.13 fold enrichment (6-mer frequency, TF over GST control) | 1.22 fold enrichment (6-mer frequency, TF over GST control) | 1.32 fold enrichment (6-mer frequency, TF over GST control) | 1.3 fold enrichment (6-mer frequency, TF over GST control) | 1.14 fold enrichment (6-mer frequency, TF over GST control) | 1.31 fold enrichment (6-mer frequency, TF over GST control) | 1.16 fold enrichment (6-mer frequency, TF over GST control) | 1.15 fold enrichment (6-mer frequency, TF over GST control) | 1.18 fold enrichment (6-mer frequency, TF over GST control)
CTTGGC | 1.24 fold enrichment (6-mer frequency, TF over GST control) | 1.1 fold enrichment (6-mer frequency, TF over GST control) | 1.03 fold enrichment (6-mer frequency, TF over GST control) | 1.14 fold enrichment (6-mer frequency, TF over GST control) | 1.21 fold enrichment (6-mer frequency, TF over GST control) | 1.42 fold enrichment (6-mer frequency, TF over GST control) | 1.19 fold enrichment (6-mer frequency, TF over GST control) | 1.03 fold enrichment (6-mer frequency, TF over GST control) | 1.15 fold enrichment (6-mer frequency, TF over GST control) | 1.35 fold enrichment (6-mer frequency, TF over GST control) | 1.15 fold enrichment (6-mer frequency, TF over GST control) | 1.03 fold enrichment (6-mer frequency, TF over GST control) | 1.14 fold enrichment (6-mer frequency, TF over GST control) | 1.24 fold enrichment (6-mer frequency, TF over GST control) | 1.12 fold enrichment (6-mer frequency, TF over GST control) | 1.12 fold enrichment (6-mer frequency, TF over GST control) | 1.1 fold enrichment (6-mer frequency, TF over GST control)
